The campaign covered roughly 2,300 compounds. About 550 (24%) were called active. A selection follows. Entries with a potency or affinity are not part of this list. Unmarked numbers belong to inactive results. How the calls were made is not given here.
Assay: Vero E6 cell cytotoxicity, dose response, cytotoxicity control for non-replicating M. tuberculosis project, secondary assay (AID 492998);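 further: 100% = vehicle-treated cells and 0% = background wells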
Conditions: series mostly up to 20 µM; viability: at the top concentration

Q: For `NC(=O)COc1ccc2cc(-c3ccc(F)cc3)c(=O)oc2c1`, which “viability” value is on record?
A: 86.5%

Q: For `COc1cc(NC(=O)N2CCOCC2)cc(OC)c1`, which “viability” value is on record?
A: 106%

Q: With `Oc1ccc(F)c2cccnc12` as the compound, how does the “viability” value read?
A: 98%

Q: For `CCOC(=O)C1(CCc2ccccc2)CCN(Cc2ccccn2)CC1`, which “viability” value is on record?
A: 96.7%

Q: For `COc1ccc2cc(C(=O)C3CCCN(Cc4ccccn4)C3)ccc2c1` (stereo unspecified), which “viability” value is on record?
A: 88.9%

Q: For `O=C(COc1c(Br)cc(Br)c2cccnc12)N1CCCCC1`, which “viability” value is on record?
A: 93.4%

Q: With `O=C(CCN1CCOCC1)c1ccc(Cl)cc1` as the compound, how does the “viability” value read?
A: 82.1%

Q: Which “viability” value does the source give for `COc1ccc(/C=N/NC(=O)c2ccncc2)cc1CN1CCOCC1` here?
A: 106%

Q: With `COc1ccc(C(=O)Oc2cccc3cccnc23)cc1S(=O)(=O)N1CCOCC1` as the compound, how does the “viability” value read?
A: 91%

Q: With `Cc1ccc(NC(=O)CO/N=C/c2ccccc2C)c(C)c1` as the compound, how does the “viability” value read?
A: 100%

Q: With `COC(=O)CCSCc1cn2cc(Cl)ccc2n1` as the compound, how does the “viability” value read?
A: 109%

Q: Which “viability” value does the source give for `COc1ccc(-c2nc3ccc(C)cc3c(=O)o2)cc1OC` here?
A: 109%

Q: Which “viability” value does the source give for `CCOC(=O)Cn1c(-c2ccccc2)ccc(C#N)c1=O` here?
A: 97.8%

Q: For `COc1ccc(OC(=O)C(C)N2C(=O)c3ccccc3C2=O)cc1` (stereo unspecified), which “viability” value is on record?
A: 104%

Q: With `O=C(Cc1ccc(Cl)cc1)OCC(=O)c1ccc[nH]1` as the compound, how does the “viability” value read?
A: 109%

Q: For `O=C(COC(=O)CC1CCCC1)Nc1ccc(Cl)cn1`, which “viability” value is on record?
A: 108%

Q: With `NC(=O)COC(=O)c1sc2ccccc2c1Cl` as the compound, how does the “viability” value read?
A: 90.3%

Q: With `CCOC(=O)c1c(C)n(C)c2ccc(OC(C)C(=O)OC)cc12` (stereo unspecified) as the compound, how does the “viability” value read?
A: 98.4%

Q: For `Cc1cc(C(=O)COc2cccc3cccnc23)c(C)n1C`, which “viability” value is on record?
A: 87.9%

Q: With `CCOC(=O)COc1ccc(C2CC(C)=NN2c2ccccc2)cc1` (stereo unspecified) as the compound, how does the “viability” value read?
A: 102%

Q: Which “viability” value does the source give for `Cc1ccccc1Cn1cc(NC(=O)c2noc(C(C)C)c2[N+](=O)[O-])cn1` here?
A: 112%

Q: Which “viability” value does the source give for `CCOC(=O)CCCNC(=O)COC(=O)c1cc(Br)c(Br)s1` here?
A: 107%

Q: With `O=C(N/N=C\c1ccco1)c1cncc(Br)c1` as the compound, how does the “viability” value read?
A: 97.2%

Q: For `Cc1nnc(C)n1/N=C/c1cc(Br)cc(Br)c1O`, which “viability” value is on record?
A: 105%

Q: Which “viability” value does the source give for `COC(=O)C1=C(C(=O)OC)C(c2cc(Cl)ccc2O)c2sc(=O)[nH]c2S1` (stereo unspecified) here?
A: 92.5%

Q: Which “viability” value does the source give for `CSCCC(=O)N1CCCC(CNC(=O)c2ccc(-c3ccccc3)cc2)C1` (stereo unspecified) here?
A: 97.5%

Q: For `CCOc1ccc(-c2ccc(C=O)o2)c([N+](=O)[O-])c1`, which “viability” value is on record?
A: 98.1%

Q: For `O=[N+]([O-])c1cncc([N+](=O)[O-])c1Nc1ccccc1Cl`, which “viability” value is on record?
A: 88.5%

Q: Which “viability” value does the source give for `O=[N+]([O-])c1ccc(Nc2ccccc2)c2nonc12` here?
A: 103%

Q: For `CCCCc1ccc(NS(=O)(=O)c2c(C)n(C)c(=O)n(C)c2=O)cc1`, which “viability” value is on record?
A: 89.4%

Q: Which “viability” value does the source give for `CCOc1ccc(OCC(=O)OCc2cc(=O)n3cc(Br)ccc3n2)cc1` here?
A: 100%

Q: Which “viability” value does the source give for `O=C(N/N=C\C=C\c1ccco1)c1cncc(Br)c1` here?
A: 97.4%

Q: Which “viability” value does the source give for `O=C(N/N=C/c1cccs1)c1cncc(Br)c1` here?
A: 101%

Q: For `COC(=O)C1CC(=O)N(c2ccc(OCc3ccccc3Cl)cc2)C1` (stereo unspecified), which “viability” value is on record?
A: 106%

Q: With `COc1cccc(OCC(=O)NNC(=O)C(=O)Nc2cccc(C)c2)c1` as the compound, how does the “viability” value read?
A: 90.2%

Q: With `CC(C)=CCN1CCN(CCC2=C(C)CCCC2(C)C)CC1CCO` (stereo unspecified) as the compound, how does the “viability” value read?
A: 88.3%

Q: For `CN1C(=O)CC(Sc2ccccc2C(=O)O)C1=O` (stereo unspecified), which “viability” value is on record?
A: 105%

Q: Which “viability” value does the source give for `Cc1ccc(N/N=C2\CS(=O)(=O)N(C)c3ccsc32)cc1` here?
A: 91.9%

Q: For `CCCOc1ccc(-c2nc(C#N)c(NCCCn3ccnc3)o2)cc1`, which “viability” value is on record?
A: 77.3%

Q: For `COc1ccc(C(=O)OCn2nnc3ccccc3c2=O)cc1[N+](=O)[O-]`, which “viability” value is on record?
A: 107%

Q: With `CC(C)CN(Cc1c(O)ccc2ccccc12)CC(C)C` as the compound, how does the “viability” value read?
A: 98.1%

Q: For `O=C(CNC(=O)c1ccco1)OCc1ccc(C(=O)Oc2ccccc2)cc1`, which “viability” value is on record?
A: 95.4%

Q: For `Oc1ccc(Cl)cc1CNCc1ccc(F)cc1`, which “viability” value is on record?
A: 97.2%

Q: For `O=[N+]([O-])c1ccc(CNc2cccc(Cl)c2)s1`, which “viability” value is on record?
A: 96.4%

Q: Which “viability” value does the source give for `CCC(C)[C@H]1CN=C(N)N1CCc1cccc2ccccc12` (stereo partly specified) here?
A: 104%

Q: With `COc1ccc(C(=O)OCn2nnc3ccccc3c2=O)cc1` as the compound, how does the “viability” value read?
A: 93.6%

Q: With `CC(C)N=C1SC(CC(=O)Nc2ccccc2)C(=O)N1C(C)C` (stereo unspecified) as the compound, how does the “viability” value read?
A: 94.4%

Q: With `Cc1cccc(CC(=O)NCC2CCCCC2)c1` as the compound, how does the “viability” value read?
A: 89.9%

Q: For `CCCN1C(=O)SC(CC(=O)Nc2ccccc2)C1=O` (stereo unspecified), which “viability” value is on record?
A: 99.3%

Q: With `O=C(NCC1CCN(c2ccc(S(=O)(=O)N3CCOCC3)cc2)CC1)c1ccc(Cl)cc1` as the compound, how does the “viability” value read?
A: 88%

Q: With `COC(=O)COc1ccc(S(=O)(=O)N2CCCCCC2)cc1` as the compound, how does the “viability” value read?
A: 80.5%

Q: With `N#Cc1ccc(-c2ccc(OCC(=O)Nc3cccnc3)cc2)cc1` as the compound, how does the “viability” value read?
A: 72.8%

Q: With `O=C(CN1CCN(c2ccccc2O)CC1)Nc1ccc2c(c1)CCC2` as the compound, how does the “viability” value read?
A: 107%

Q: Which “viability” value does the source give for `O=S(=O)(Nc1nccs1)c1ccc(NCc2cc(Br)cc(Br)c2O)cc1` here?
A: 88.4%

Q: With `COc1ccc(C2=NOC(COC(=O)c3ccc4ccccc4n3)C2)cc1` (stereo unspecified) as the compound, how does the “viability” value read?
A: 95.9%

Q: For `COc1ccc(C(=O)COC(=O)CCC(=O)c2cccs2)cc1`, which “viability” value is on record?
A: 105%

Q: With `O=C(O)COc1ccc2occ(C(=O)c3ccccc3)c2c1` as the compound, how does the “viability” value read?
A: 96.2%

Q: With `O=C(Nc1nnc(-c2ccco2)o1)c1ccc(Cl)s1` as the compound, how does the “viability” value read?
A: 72.1%

Q: For `CCOC(=O)c1c(C)[nH]c(C)c1C(=O)COC(=O)c1ccc([N+](=O)[O-])s1`, which “viability” value is on record?
A: 79.9%

Q: With `Cc1cc(C)c(OCC(=O)Nc2nnc(-c3ccco3)o2)c(C)c1` as the compound, how does the “viability” value read?
A: 100%

Q: For `O=C(OCC#CCSc1nnc(-c2ccncc2)o1)c1cccs1`, which “viability” value is on record?
A: 103%

— PubChem BioAssay AID492998 (Southern Research Specialized Biocontainment Screening …, 2010)
